Screening data from PubChem.
The list is not random: actives were taken first. Their share in the collection is about 9.4%.
SMN2 splice up: enhancers of SMN2 splice variant expression. Potency, µM (doses to about 46.1 µM), without a hit: top-dose activity change, positive = activation, hits mostly activators. 210,000 compounds, 2.8% hits. HEK293 SMN2-luciferase splicing reporter, luminescence, 30-36 h; further: % of control where 0% means no effect; nearly all actives have a fitted effect of over 55% in size
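HEK293 cells carry an SMN2 minigene-luciferase reporter in which exon 7 inclusion puts luciferase in frame. Cells were seeded at 2000 cells/well, attached for 10-12 hours, then exposed to compounds for 30-36 hours at 37C before ONE-Glo luminescence.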
NPC1 promoter act: activators of NPC1 promoter; Potency, µM (doses to about 9.22 µM), for inactives: top-dose activation, most hits filed as activators; 320,000 compounds, 2.4% hits; Huh7 NPC1 promoter luciferase reporter, 24 h; further: % of control where 0% means no effect; nearly all actives have a fitted effect of over 60% in size
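In 1536-well qHTS, Huh7 cells harboring an NPC1 promoter–luciferase construct received compound for 24 h; activation was quantified by luminescence following luciferase reagent addition.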
FLuc counter: counter-screen for miR-21 project: firefly luciferase inhibitors or activators; P08659; purified FLuc, Km substrates, luminescence inhibition; Potency, µM (top dose mostly 57.5 µM), for the others: top-dose activity change, negative = inhibition, usual class: inhibitors; 360,000 compounds, 6.9% hits; AID 588342;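 further: plate controls were vehicle for no effect and reference inhibitor for full effect; nearly all actives have a fitted effect of over 55% in size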
Target sequence (P08659 whole entry, looked up): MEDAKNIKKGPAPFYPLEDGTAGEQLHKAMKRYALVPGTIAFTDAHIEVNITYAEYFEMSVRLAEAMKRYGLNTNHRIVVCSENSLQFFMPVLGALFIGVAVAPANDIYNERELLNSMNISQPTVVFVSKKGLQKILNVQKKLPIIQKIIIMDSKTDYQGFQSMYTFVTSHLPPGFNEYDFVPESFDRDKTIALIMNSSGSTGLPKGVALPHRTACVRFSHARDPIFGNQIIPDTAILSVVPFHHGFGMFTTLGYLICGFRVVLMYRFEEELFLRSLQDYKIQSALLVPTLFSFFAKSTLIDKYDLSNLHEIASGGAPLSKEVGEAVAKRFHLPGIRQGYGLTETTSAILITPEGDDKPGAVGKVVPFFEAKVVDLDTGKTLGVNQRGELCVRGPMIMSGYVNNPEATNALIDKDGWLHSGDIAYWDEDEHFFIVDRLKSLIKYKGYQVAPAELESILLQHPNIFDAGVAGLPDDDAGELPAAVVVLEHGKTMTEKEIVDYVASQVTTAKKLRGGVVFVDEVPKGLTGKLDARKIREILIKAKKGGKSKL
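Biochemical qHTS of compounds, final roughly 60 µM downward over six points, against 10 nM purified firefly luciferase using Km concentrations of substrates (10 uM D-luciferin, 10 uM ATP) in Tris acetate pH 7.5 buffer; luminescence output.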
Rab9 prom act: activators of Rab9 promoter | AID 485297 | 320,000 compounds, 2.8% hits | Potency, µM (highest dose often 9.22 µM), for inactives: at the highest dose activation, negative = inhibition, hits mostly activators | Huh7 Rab9 promoter-luciferase reporter, luminescence, 24 h; further: % of control where 0% means no effect; nearly all actives have a fitted effect of over 60% in size
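Promoter activation is measured as luciferase luminescence in Huh7 cells stably transfected with a Rab9 promoter–luciferase construct, following 24 h compound exposure at 37 °C and 10 min reagent incubation at ambient temperature.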
ELG1 DNA repair: inhibitors of ELG1-dependent DNA repair in HEK293T cells | Potency, µM (titrated, usually from 46.1 µM), for inactives: at the top dose activity change, negative = inhibition, actives largely listed as inhibitors | 330,000 compounds, 2.3% hits | HEK293T ELG1-luciferase reporter, luminescence, 16 h; DNA damage induced by 5-fluorouridine; further: on the % scale 0 is the no-effect control and ±100 the full control effect; nearly all actives have a fitted effect of over 55% in size
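Cells (2,000 per well) received 5-fluorouridine plus test compound or DMSO and were incubated 16 hr at 37 °C, 5% CO2. Luciferase activity was read by luminescence 30 min after ONE-Glo addition; signal suppression marked inhibition of damage-induced ELG1 function.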
ELG1 genotox: genotoxicity induction in ELG1-luciferase HEK293T cells; 330,000 compounds, 1.3% hits; HEK293T ELG1-luciferase reporter, luminescence, 16 h; Potency, µM (doses to about 46 µM), inactives show at the highest dose activity change, positive = activation, hits mostly activators; further: % of control where 0% means no effect; nearly all actives have a fitted effect of over 60% in size
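HEK293T cells expressing luciferase-tagged ELG1 were exposed to compound or DMSO vehicle for 16 hr at 37 °C and 5% CO2. Luciferase activity was then measured with ONE-Glo after 30 min at room temperature.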
* marks the source's active call; other numbers are inactive results; ? = inconclusive; / = no result shown; [ ] = remark or other dose. The call rests on the fitted dose curve; in most records, active means well fitted curve in the direction sought with a large enough effect; inconclusive means small, poorly fitted or top-dose-only effect, or another doubt; inactive means no such curve, though single readings can be large; an effect the other way counts as inactive or inconclusive. Potency means the concentration at half of the fitted maximal effect.

SMILES | SMN2 splice up | NPC1 promoter act | FLuc counter | Rab9 prom act | ELG1 DNA repair | ELG1 genotox
CCOc1ccc(C2C(C(N)=O)=C(C)Nc3nc(-c4ccc(OC)cc4)nn32)cc1 (centres undefined) | -3% | / | ? | / | / | /
Cc1ccc2c(c1)C(c1ccc(F)cc1)N(C(=O)COc1ccc(Cl)cc1Cl)CC(=O)N2 (centres undefined) | -2% | / | -1% | / | / | /
COC(=O)[C@@H](Cc1c[nH]c2ccccc12)NC(=O)c1cc(=O)[nH]c2ccccc12 | / | -1% | 0% | 2% | ? | -4%
Cc1cc(N/N=C/c2c(O)ccc3ccccc23)nc(-c2ccccc2O)n1 | -28% | 0% | -18% | -10% | 23µM* | 1%
c1ccc(-c2nc3c(ccc4ccccc43)[nH]2)nc1 | 14µM* | 2.8µM* | 3.8µM* | ? | ? | 18%
CCC(=O)Nc1cccc(-c2csc(-c3ccccc3)n2)c1 | ? | 20% | 15µM* | 22% | -3% | 8%
COc1cccc(C(=O)N(Cc2ccc(N(C)C)cc2)Cc2ccco2)c1 | -1% | / | -3% | / | / | /
O=C(Nc1ccc(F)cc1)C1CCN(c2nc3ccccc3n3cccc23)CC1 | / | / | 3% | / | / | /
CCC(=NCCc1c(C)[nH]c2ccccc12)C1=C(O)CC(c2ccccc2)CC1=O (centres undefined) | 22%[1.84 µM] | -24% | 3% | -22% | 8.2µM* | -6%
O=C1CCCC/C1=C\Nc1ccc(C(=O)O)c(O)c1 | / | 29% | 11µM* | ? | ? | 16%
O=C(NCCc1ccccc1)C(=O)NCC1OCCCN1S(=O)(=O)c1cc(F)ccc1F (centres undefined) | / | -3% | 3% | -1% | -25% | -7%
COc1ccc(-c2nc3cnc(OC)nc3n(Cc3cccc(OC)c3)c2=O)cc1 | 8% | / | / | / | / | /
COC(=O)CCSc1nc(N2CCOCC2)c2c(c1C#N)CC(C)(C)OC2 | / | -2% | -11% | -1% | ? | 0%
Cc1cccc(C)c1OCC(=O)NCC1(N2CCOCC2)CCCCC1 | / | / | -8% | / | / | /
COc1ccc(CCNC(=O)COC(=O)c2cc3ccccc3oc2=O)cc1OC | / | / | / | / | -20% | -1%
COc1cccc(CNC(=O)c2sc3ncccc3c2-n2c(C)ccc2C)c1OC | / | / | 3% | / | / | /
CCc1ccc(Nc2ncc3c(n2)CC(C)CC3=O)cc1 (centres undefined) | / | 2µM* | ? | 1.3µM* | ? | ?
O=C1CSC(c2cn(-c3ccccc3)nc2-c2cc3ccccc3oc2=O)N1Cc1ccccc1 (centres undefined) | -9% | -3% | -1% | -8% | 21µM* | -2%
COCC(=O)Nc1nnc(-c2ccc(C(C)(C)C)cc2)s1 | 8.9µM* | 1.1µM* | 1.9µM* | 0.56µM* | ? | 3.7µM*
N/C(=N\OC(=O)CCC1CCCC1)c1ccccn1 | ? | 25% | 0.48µM* | 23% | ? | ?
O=C(NCCc1ccccc1F)c1ccc2c(c1)OCCO2 | / | 0.025µM* | 0.048µM* | 0.0006µM* | ? | ?
CCOC(=O)c1cccc(NC(=O)c2cc(-c3ccc(Cl)s3)nc3ccccc23)c1 | 3% | / | -13% | / | / | /
COc1ccc(CNC(=O)c2ccc(SC)cc2OC)cc1 | 8% | 0% | -3% | 2% | -1% | 2%
O=C(CSc1nnc(NC(=O)c2ccccc2Cl)s1)NC1CC1 | / | ? | 12µM* | 4.5µM* | ? | 17%
O=C(Nc1ccc2c(c1)OCO2)c1cc(-c2ccc(Cl)cc2)on1 | 9% | / | -1% | / | / | /
SMILES | SMN2 splice up | NPC1 promoter act | FLuc counter | Rab9 prom act | ELG1 DNA repair | ELG1 genotox
O=c1[nH]c2ccccc2nc1Cc1ccccc1 | 2% | 1% | 0% | 5% | -8% | 0%
CCS(=O)(=O)N1CCc2cc(C(=O)N3CCN(c4ccc(OC)cc4)CC3)ccc21 | / | / | -10% | / | / | /
O=C(Nc1nnc(C2CC2)o1)c1ccc(S(=O)(=O)N2CCCc3ccccc32)cc1 | -53% | -11% | 1% | -11% | 7.3µM* | -12%
O=c1[nH]c(SCCOc2ccccc2F)nc2ccccc12 | / | 12% | 27µM* | 18% | ? | 8%
COc1ccc2c(c1OC)C(=O)N1c3ccccc3C(=O)OC21 (centres undefined) | -6% | / | / | / | / | /
CCOc1ccccc1C(=O)N/N=C/c1cccc2cccnc12 | -8% | 2% | ? | 0% | ? | 0%
COc1ccc2ccccc2c1CN1CCN(C(=O)c2ccco2)CC1 | / | 1% | -2% | -1% | 21µM* | -2%
CCC(=O)N1c2ccc(S(=O)(=O)N3CCCCCC3)cc2CC1C (centres undefined) | 8% | / | -8% | / | / | /
O=C(COC(=O)Cn1[nH]c(=O)c2ccccc2c1=O)NNC(=O)c1ccccc1 | / | 2% | 5% | -3% | 15% | 3%
CC1Cc2cc(/C=C3/SC(=S)N(C)C3=O)ccc2O1 (centres undefined) | / | ? | 1.1µM* | ? | ? | ?
CCS(=O)(=O)N1CCC(c2nc(-c3ccc(C)cc3)no2)CC1 | -26% | ? | 15µM* | ? | ? | 10%
O=C(Nc1ccc(F)cc1Cl)C1CCN(c2ncnc3c2nc2n3CCCCC2)CC1 | / | / | 4% | / | / | /
CCOc1ccc(C2=CC(c3cccc(Br)c3)n3c(nc4ccccc43)N2)cc1Cl (centres undefined) | / | / | 13µM* | / | / | /
Cc1cc(C)n(C(N)=NC(=O)c2ccc([N+](=O)[O-])cc2)n1 | / | 2.8µM* | ? | 2.5µM* | ? | ?
Cc1ccc(NC(=O)c2c(C)oc3ccc(O)c(CN4CCCCCC4)c23)cc1 | -7% | / | -3% | / | / | /
CCOC(=O)c1ccc2c(c1)nc(-c1ccccn1)n2CC | / | ? | 1.5µM* | 3.5µM* | ? | ?
O=C(Cc1ccc(-c2ccccc2)cc1)OCC(=O)N1CCCC1=O | 1% | -1% | 21µM* | 17% | 12% | 0%
CCCCC1=CC2=C(OC(C)=O)C(=O)C(C)(OC(=O)CCC(=O)OC)C(=O)C2=CO1 (centres undefined) | 14% | / | / | / | / | /
CCc1ccc(-n2c(=O)c3sc4ccccc4c3n(Cc3cccc(F)c3)c2=O)cc1 | -5% | / | -1% | / | / | /
Cc1cc(/C(N)=N/OC(=O)c2ccccc2Cl)no1 | / | 1.1µM* | 1.7µM* | 0.5µM* | ? | ?
Cc1cc(C)c2sc(N(Cc3cccnc3)C(=O)CCOc3ccccc3)nc2c1 | / | / | -8% | / | / | /
CCOC(=O)c1cccc(NC(=O)CCS(=O)(=O)c2ccc3c(c2)CC(=O)N3C)c1 | / | / | -5% | / | / | /
CCCCNC(=O)c1ccc2nc(-c3ccco3)c(-c3ccco3)nc2c1 | -9% | 2% | ? | 4% | -24% | 1%
